Screening data: PubChem BioAssay, several laboratories
Only some compounds are listed: those with a hit (about 4.7% of all), similar ones and a draw of the others.
ADAM17 inh: ADAM17 inhibition, QFRET primary screen; AID 720648; recombinant ADAM17, EDANS/DABCYL FRET peptide cleavage; P78536; inhibition, % at 6.95 µM; 370,000 tested, 0.83% active;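 active means inhibition above the mean of compounds lying between control limits plus 3 SD, set per campaign, cut at about 8.5% in these data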;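 further: 0% = DMSO-only wells as the low control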
Target sequence (P78536 215-824 limits assumed): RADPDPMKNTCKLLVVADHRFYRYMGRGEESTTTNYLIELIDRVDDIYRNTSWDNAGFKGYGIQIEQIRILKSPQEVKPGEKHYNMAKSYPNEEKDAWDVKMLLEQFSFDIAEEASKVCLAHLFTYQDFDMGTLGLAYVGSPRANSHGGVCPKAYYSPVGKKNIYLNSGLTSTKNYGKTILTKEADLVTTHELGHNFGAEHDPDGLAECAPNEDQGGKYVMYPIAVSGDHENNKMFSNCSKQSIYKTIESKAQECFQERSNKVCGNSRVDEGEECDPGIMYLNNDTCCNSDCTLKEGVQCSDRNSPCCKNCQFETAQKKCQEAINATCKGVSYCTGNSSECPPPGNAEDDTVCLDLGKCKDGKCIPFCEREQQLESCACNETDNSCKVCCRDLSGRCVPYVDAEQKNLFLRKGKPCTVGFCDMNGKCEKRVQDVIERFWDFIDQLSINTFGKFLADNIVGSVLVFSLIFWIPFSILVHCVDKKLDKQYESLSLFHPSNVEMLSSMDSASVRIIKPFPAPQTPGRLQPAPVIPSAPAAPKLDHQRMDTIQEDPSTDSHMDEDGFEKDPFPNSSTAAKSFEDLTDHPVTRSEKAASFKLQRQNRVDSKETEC
MPTP block: blocks calcium-induced mitochondrial swelling. isolated mouse mitochondria, Ca2+ swelling absorbance, 30 min. inhibition, % at 10 µM. 360,000 tested, 1.4% active. AID 602449;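 active means inhibition of 50% or more, scaled per plate between neutral and stimulator controls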;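 further: 0% = DMSO wells given calcium and 100% = 1 mM EGTA wells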
KLK7 zymogen act: proKLK7 (human) activation, primary screen; P49862; purified proKLK7, EDANS-DABCYL substrate fluorescence; 100% is mature enzyme control, 0% vehicle; activation, % at 7 µM; 370,000 tested, 0.9% active;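 active means activation above the mean of all tested compounds plus 3 SD, computed per campaign excluding outliers beyond control limits, cut at about 13% in these data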
ADAM10 inh: inhibitors of human ADAM10; O14672; recombinant ADAM10, EDANS/DABCYL FRET peptide cleavage, 3 h; inhibition, % at 7 µM; 370,000 tested, 0.62% active;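 active means inhibition above a per-campaign cutoff equal to the mean of compounds falling between control-based bounds plus 3 SD, cut at about 20% in these data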;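 further: 0% = DMSO wells while the 100% control is not disclosed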
rCAG binder: r(CAG) repeat RNA binding; AID 651821; TO-PRO-1 dye displacement fluorescence; inhibition, % at 3 µM; 370,000 tested, 1.3% active;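 active means inhibition above the plate cutoff, the mean of all test compounds on that plate plus 3 SD, cut at about 35% in these data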;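 further: 0% = DMSO alone and 100% = 100 µM mitoxantrone as full dye displacement; higher means more dye released from RNA so lower well fluorescence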
Pemphigus Ab inh: inhibitors of pemphigus antibody binding to human desmoglein-3; DSG3-coupled beads, scFv-anti-DSG3-GFP binding, flow cytometry; hits give low values; 310,000 tested, 0.48% active; AID 588358; binding (percent of control), % at 10 µM; P32926;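 active means binding more than 3 SD below its plate's average and above zero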;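 further: hits lower antibody fragment binding to DSG3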
Starred values were filed as active, the others as inactive; i = inactive; x = no result shown.

SMILES	ADAM17 inh	MPTP block	KLK7 zymogen act	ADAM10 inh	rCAG binder	Pemphigus Ab inh
CC1(C(=O)NS(=O)(=O)c2ccccc2)CCN1C(=O)CC(c1ccccc1)c1ccccc1 (stereo not drawn)	-6	-1	0	-13	31	x
Cc1nc(C(=O)O)cc2c1[nH]c1ccccc12	-498	0	59*	i	6	92
O=S(=O)(c1ccc2c(c1)CCCC2)N1CCNCC1	-2	0	0	-5	0	x
Cc1ccc(C(=O)NCC(=O)N(C)CC(=O)Nc2ccccc2Br)s1	0	0	0	0	3	106
COc1ccc(Cl)cc1Cn1c(C)c(C(=O)NCc2cccc(Cl)c2)sc1=O	10*	0	0	14	8	x
Clc1ccccc1-c1nnc(-c2ccc3c(c2)OCO3)o1	-45	2	-1	-130	-1	79*
CN(Nc1cccc(Cl)c1)c1cccc(Cl)c1	-1	3	0	2	2	97
O=C(COc1ccc(Cl)cc1)Nc1cccc(-c2ccc(N3CCOCC3)nn2)c1	-4	1	0	2	3	95
COc1ccc(NC(=O)c2ccc3c(c2)C(=O)N(Cc2cccnc2)C3=O)cc1	-2	-1	0	3	0	70*
Cc1ccc(N2CC(C(=O)Nc3ccc(N4CCOCC4)cc3)CC2=O)cc1C (stereo not drawn)	-1	0	0	7	7	-0.9*
CN(C)S(=O)(=O)c1cccc(C(=O)N/N=C\c2ccc(-c3ccccn3)cc2)c1	-10	x	2	-39	2	x
OCC1CCCCN1CC(O)COC(c1ccc(F)cc1)c1ccc(F)cc1 (stereo not drawn)	2	-2	0	6	-2	108
COc1ccccc1CCC(=O)NNC(=O)c1cccs1	-5	0	0	1	1	132
CC(C)(C)c1ccc(OCCCC(=O)NC2=NCCS2)cc1	3	-1	0	-10	0	-19*
COc1ccc(C2/C=C\CC(NC(=O)OCC3c4ccccc4-c4ccccc43)CC(=O)N2Cc2ccccc2F)cc1 (stereo not drawn)	x	0	x	x	x	83*
COc1ccc2cc(C(=O)COC(=O)COc3ccc4c(C)cc(=O)oc4c3)ccc2c1	-29	-3	3	-100	6	69*
CCOC(=O)c1cc(-c2ccccc2C)nn1CC1CC(c2cccnc2)=NO1 (stereo not drawn)	-1	-1	0	11	-1	105
Cc1cccc(Cn2cc(COC(=O)N3CCCC3)nn2)c1	-3	x	-1	-8	2	x
COc1ccc(NC(=O)CN(C)S(=O)(=O)c2ccc(Br)s2)cc1	-2	0	0	6	1	-22*
COC(=O)COc1cccc2c(=O)n(CC(=O)Nc3ccc4c(c3)OCCO4)ccc12	-4	0	0	-16	1	51*
O=c1c2nnn(-c3ccccc3)c2ncn1C/C=C/c1ccccc1	-2	0	1	-10	1	70*
Cc1ccc2nc(SCc3ccccc3)c(C=O)c(=O)n2c1	2	0	0	-17	-1	53*
O=C(Nc1ccccc1)C1=C[C@H](c2ccccc2)C[C@H](OCc2ccc(CO)cc2)O1	0	-1	0	6	0	104
CC(C)(C)NC(=O)C(c1ccc(-c2ccccc2)cc1)n1c(=O)c(-c2ccco2)nc2ccccc21 (stereo not drawn)	-3	2	-1	-11	37*	x
OC[C@@H]1CN(Cc2ccc(F)cc2)C[C@H](n2cnc3c(N4CCOCC4)ncnc32)O1	-6	1	0	-10	1	x
SMILES	ADAM17 inh	MPTP block	KLK7 zymogen act	ADAM10 inh	rCAG binder	Pemphigus Ab inh
COc1cc2[nH]c(C)c(-c3ccccc3)c(=O)c2cc1Cl	-5	0	0	-14	-1	x
O=C1NC(=S)NC1=Cc1ccco1	-1	1	1	-29	17	78*
Nc1ccc2nc(-c3ccccc3)c(-c3ccccc3)nc2c1	-6	3	-8	-25	8	128
Cc1nn(Cc2ccc(Cl)cc2Cl)c(C)c1NC(=O)c1ccc(COc2cc(Cl)ccc2Cl)o1	-2	2	-1	-3	5	104
Cc1ccc2[nH]c3nc(N/N=C/c4cccc(O)c4)nnc3c2c1	-3	0	0	-9	24	118
CC(C)(C)c1ccc(Cn2nnc3c(=O)[nH]c(C4CCCN(C(=O)Cc5cccs5)C4)nc32)cc1 (stereo not drawn)	1	-3	0	6	5	94
O=C(NC1CCCCC1)C(c1ccc(O)cc1)N(CC1CCCO1)C(=O)C1COc2ccccc2O1 (stereo not drawn)	-1	6	0	-6	-4	78*
CCOC(=O)N1CCC(Nc2nc3ccccc3nc2NS(=O)(=O)c2ccc(Cl)cc2)CC1	-4	39	0	-17	3	103
Cc1ccc(OCCNC(=O)c2ccccc2N)cc1	-98	-1	1	-447	3	46*
CCCC1NC(=O)c2cccnc2-n2c1nc1ccc(OC)cc1c2=O (stereo not drawn)	-1	5	0	-17	1	100
CC(C)C[C@H]1COc2c(Cl)cccc2S(=O)(=O)N1Cc1cccc(Cl)c1	3	x	-1	8	7	x
Cc1nc(NC(=O)/C=C/c2ccccc2)sc1C(=O)Nc1ccccc1Cl	-3	1	0	-5	2	78*
S=c1[nH]nc(COc2ccccc2)n1/N=C/C=C/c1ccccc1	3	0	-1	-1	10	102
COC(=O)C1=C(C)N(Cc2ccccc2C(F)(F)F)C(=NCc2cc(OC)c(OC)c(OC)c2)NC1c1cccc(Cl)c1 (stereo not drawn)	-2	x	1	-6	4	x
O=C(/C=C/c1cc[n+](CC(=O)c2ccc3cccc4c3c2CC4)cc1)c1ccc2cccc3c2c1CC3	x	2	x	x	x	63*
COC(=O)/C=C1\OCc2c(F)cccc21	-4	1	-1	-2	3	x
COc1cccc(CN2C(=O)c3ccccc3S2(=O)=O)c1	-2	-2	0	-4	-2	103
CCCCn1c(SCC(=O)N(CC)C2CCS(=O)(=O)C2)nc2cc(S(N)(=O)=O)ccc21 (stereo not drawn)	-1	0	0	2	2	16*
O=C(O)CCC(=O)N1N=C(c2ccco2)CC1c1cccs1 (stereo not drawn)	-2	0	0	-7	7	91
COc1ccc(OC)c2sc(NC(=O)c3ccc(S(=O)(=O)N4CCOCC4)cc3)nc12	-1	0	0	-7	2	-17*
